# Measurements taken from paper PMC7862700, “An all-to-all approach to the identification of sequence-specific readers for epigenetic DNA modifications on cytosine”.
# Experiments:
# Test in all cases: DAPPL (digital affinity profiling via proximity ligation, sequencing); 10 mM Tris-HCl pH 7.5, 50 mM NaCl, 1 mM DTT, 4% glycerol, room temperature, 30 min; GST-TFs on glutathione beads, 16-mer random dsDNA library, 0.1% formaldehyde crosslink after washing; high values mean tight binding
# FEV = biological target: T1, FEV (Homo sapiens, UniProt Q99581 1-238); conditions: protein: recombinant; tags: N-terminal GST; dsDNA, one strand shown
# T1 sequence: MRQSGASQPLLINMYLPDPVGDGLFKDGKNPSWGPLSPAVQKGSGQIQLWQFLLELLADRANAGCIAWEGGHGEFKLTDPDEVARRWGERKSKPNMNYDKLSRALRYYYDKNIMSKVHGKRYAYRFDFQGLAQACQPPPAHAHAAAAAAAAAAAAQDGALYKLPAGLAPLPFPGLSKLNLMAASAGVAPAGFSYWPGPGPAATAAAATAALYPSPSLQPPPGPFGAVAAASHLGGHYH
# Procedure, shortened: (§1)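 Pools of DNA-barcoded human transcription factors, expressed in yeast as GST fusions on glutathione beads and combined with a tag-only sample, were incubated with 200 nmole of a 16-mer random double-stranded DNA library. Incubation took 30 min at room temperature in Tris/NaCl/DTT/glycerol buffer and was followed by washing, 0.1% formaldehyde crosslinking, proximity ligation (BsaI/T4 ligase, 1 h, 37 °C), PCR amplification and sequencing on an Illumina NextSeq500. Binding signal is the ratio of a hexamer's read frequency for a factor to its frequency for the tag-only sample.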
# ETV5 = ETV5 (Homo sapiens, UniProt P41161 1-510); conditions: protein: recombinant; tags: N-terminal GST; dsDNA, one strand shown
# Procedure, shortened: as §1
# HSF1 = HSF1 (Homo sapiens, UniProt Q00613 1-529); conditions: protein: recombinant; tags: N-terminal GST; chain copies: 3; dsDNA, one strand shown
# Procedure, shortened: as §1
# SPIC = biological target: T2, SPIC (Homo sapiens, UniProt Q8N5J4 1-248); conditions: protein: recombinant; tags: N-terminal GST; dsDNA, one strand shown
# T2 sequence: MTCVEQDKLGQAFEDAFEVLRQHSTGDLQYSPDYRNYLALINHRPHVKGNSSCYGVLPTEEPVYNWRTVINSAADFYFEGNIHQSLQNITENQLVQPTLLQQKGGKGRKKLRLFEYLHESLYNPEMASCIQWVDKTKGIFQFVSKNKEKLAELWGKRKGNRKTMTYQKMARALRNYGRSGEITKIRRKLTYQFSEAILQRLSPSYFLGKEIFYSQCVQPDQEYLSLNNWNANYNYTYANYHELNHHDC
# Procedure, shortened: as §1
# ELF4 = ELF4 (Homo sapiens, UniProt Q99607 1-663); conditions: protein: recombinant; tags: N-terminal GST; dsDNA, one strand shown
# Procedure, shortened: as §1
# ELK4 = biological target: T3, ELK4 (Homo sapiens, UniProt P28324-2 1-405); conditions: protein: recombinant; tags: N-terminal GST; dsDNA, one strand shown
# T3 sequence: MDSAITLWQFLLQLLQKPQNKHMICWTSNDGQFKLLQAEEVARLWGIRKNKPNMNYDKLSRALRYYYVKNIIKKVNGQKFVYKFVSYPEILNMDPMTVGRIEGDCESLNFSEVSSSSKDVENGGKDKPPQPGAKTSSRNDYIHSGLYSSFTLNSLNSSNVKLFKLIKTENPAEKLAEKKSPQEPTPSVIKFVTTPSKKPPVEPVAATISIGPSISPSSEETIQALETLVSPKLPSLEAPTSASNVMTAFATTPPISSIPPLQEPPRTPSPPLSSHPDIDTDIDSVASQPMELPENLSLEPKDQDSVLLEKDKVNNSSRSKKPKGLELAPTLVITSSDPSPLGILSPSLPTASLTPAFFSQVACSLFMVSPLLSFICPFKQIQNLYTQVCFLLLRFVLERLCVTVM
# Procedure, shortened: as §1
# ETV2 = biological target: T4, ETV2 (Homo sapiens, UniProt O00321 1-342); conditions: protein: recombinant; tags: N-terminal GST; dsDNA, one strand shown
# T4 sequence: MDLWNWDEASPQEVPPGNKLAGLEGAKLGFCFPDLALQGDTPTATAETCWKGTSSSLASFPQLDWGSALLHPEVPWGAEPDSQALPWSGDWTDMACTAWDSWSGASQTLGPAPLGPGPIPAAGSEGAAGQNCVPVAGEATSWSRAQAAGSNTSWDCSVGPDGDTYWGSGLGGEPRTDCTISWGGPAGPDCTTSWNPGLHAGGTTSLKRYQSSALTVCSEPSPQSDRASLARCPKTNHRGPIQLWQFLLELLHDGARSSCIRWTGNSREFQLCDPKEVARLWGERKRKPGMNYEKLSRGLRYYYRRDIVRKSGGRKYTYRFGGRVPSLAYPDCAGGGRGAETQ
# Procedure, shortened: as §1
# ELF3 = biological target: T5, ELF3 (Homo sapiens, UniProt P78545 1-371); conditions: protein: recombinant; tags: N-terminal GST; dsDNA, one strand shown
# T5 sequence: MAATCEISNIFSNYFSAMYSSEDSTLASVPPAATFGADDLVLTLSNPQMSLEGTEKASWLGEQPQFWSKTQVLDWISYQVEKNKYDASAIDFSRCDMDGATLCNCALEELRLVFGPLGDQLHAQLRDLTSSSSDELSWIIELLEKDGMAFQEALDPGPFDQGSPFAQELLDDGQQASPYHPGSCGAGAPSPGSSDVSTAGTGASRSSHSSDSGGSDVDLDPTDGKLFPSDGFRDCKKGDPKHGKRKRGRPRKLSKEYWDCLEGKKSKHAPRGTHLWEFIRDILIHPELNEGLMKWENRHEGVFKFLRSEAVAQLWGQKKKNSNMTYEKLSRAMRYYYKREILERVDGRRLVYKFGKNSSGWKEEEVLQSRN
# Procedure, shortened: as §1
# CRX = CRX (Homo sapiens, UniProt O43186 1-299); conditions: protein: recombinant; tags: N-terminal GST; dsDNA, one strand shown
# Procedure, shortened: as §1
# ETV1 = ETV1 (Homo sapiens, UniProt P50549 1-477); conditions: protein: recombinant; tags: N-terminal GST; dsDNA, one strand shown
# Procedure, shortened: as §1
# ERF = biological target: T6, ERF (Homo sapiens, UniProt P50548 1-548); conditions: protein: recombinant; tags: N-terminal GST; dsDNA, one strand shown
# T6 sequence: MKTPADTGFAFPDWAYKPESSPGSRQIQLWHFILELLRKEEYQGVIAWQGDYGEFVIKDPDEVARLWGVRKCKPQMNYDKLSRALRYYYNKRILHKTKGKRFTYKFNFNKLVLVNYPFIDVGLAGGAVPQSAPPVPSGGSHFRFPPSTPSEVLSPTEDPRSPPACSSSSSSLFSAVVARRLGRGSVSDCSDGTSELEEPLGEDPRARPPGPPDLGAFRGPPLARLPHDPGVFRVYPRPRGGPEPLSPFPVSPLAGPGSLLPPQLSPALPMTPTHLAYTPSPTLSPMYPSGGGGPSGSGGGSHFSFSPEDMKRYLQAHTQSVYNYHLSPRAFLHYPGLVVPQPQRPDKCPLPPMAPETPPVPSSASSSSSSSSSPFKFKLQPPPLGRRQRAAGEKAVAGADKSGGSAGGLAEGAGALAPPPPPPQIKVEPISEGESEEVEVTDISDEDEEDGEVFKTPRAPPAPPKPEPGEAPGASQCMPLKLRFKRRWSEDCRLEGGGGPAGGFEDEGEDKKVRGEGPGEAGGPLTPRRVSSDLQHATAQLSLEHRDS
# Procedure, shortened: as §1
# ETV3L = biological target: T7, ETV3L (Homo sapiens, UniProt Q6ZN32 1-361); conditions: protein: recombinant; tags: N-terminal GST; dsDNA, one strand shown
# T7 sequence: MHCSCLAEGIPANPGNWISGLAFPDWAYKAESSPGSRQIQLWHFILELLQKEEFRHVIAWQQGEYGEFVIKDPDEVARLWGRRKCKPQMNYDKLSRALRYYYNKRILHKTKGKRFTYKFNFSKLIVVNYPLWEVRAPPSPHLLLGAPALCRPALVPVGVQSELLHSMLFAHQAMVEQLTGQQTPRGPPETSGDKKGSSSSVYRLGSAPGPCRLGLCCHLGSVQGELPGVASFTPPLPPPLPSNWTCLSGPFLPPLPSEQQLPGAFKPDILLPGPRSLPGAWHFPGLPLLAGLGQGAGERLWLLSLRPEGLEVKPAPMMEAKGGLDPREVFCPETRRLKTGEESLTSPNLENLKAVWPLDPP
# Procedure, shortened: as §1
# ETS2 = biological target: T8, ETS2 (Homo sapiens, UniProt P15036 1-469); conditions: protein: recombinant; tags: N-terminal GST; dsDNA, one strand shown
# T8 sequence: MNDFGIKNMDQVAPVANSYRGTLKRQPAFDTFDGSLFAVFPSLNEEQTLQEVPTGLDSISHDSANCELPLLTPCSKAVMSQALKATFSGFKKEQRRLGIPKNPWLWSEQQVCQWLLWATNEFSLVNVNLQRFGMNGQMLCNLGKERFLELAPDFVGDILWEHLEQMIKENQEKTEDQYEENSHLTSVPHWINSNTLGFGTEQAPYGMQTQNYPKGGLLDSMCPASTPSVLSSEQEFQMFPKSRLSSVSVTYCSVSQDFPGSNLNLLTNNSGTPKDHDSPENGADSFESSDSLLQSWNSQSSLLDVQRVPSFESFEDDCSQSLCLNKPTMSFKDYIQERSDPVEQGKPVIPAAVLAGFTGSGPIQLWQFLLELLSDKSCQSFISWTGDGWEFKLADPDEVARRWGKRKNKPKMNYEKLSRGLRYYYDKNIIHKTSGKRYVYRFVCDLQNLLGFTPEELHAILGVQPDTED
# Procedure, shortened: as §1
# SPDEF = biological target: T9, SPDEF (Homo sapiens, UniProt O95238 1-335); conditions: protein: recombinant; tags: N-terminal GST; dsDNA, one strand shown
# T9 sequence: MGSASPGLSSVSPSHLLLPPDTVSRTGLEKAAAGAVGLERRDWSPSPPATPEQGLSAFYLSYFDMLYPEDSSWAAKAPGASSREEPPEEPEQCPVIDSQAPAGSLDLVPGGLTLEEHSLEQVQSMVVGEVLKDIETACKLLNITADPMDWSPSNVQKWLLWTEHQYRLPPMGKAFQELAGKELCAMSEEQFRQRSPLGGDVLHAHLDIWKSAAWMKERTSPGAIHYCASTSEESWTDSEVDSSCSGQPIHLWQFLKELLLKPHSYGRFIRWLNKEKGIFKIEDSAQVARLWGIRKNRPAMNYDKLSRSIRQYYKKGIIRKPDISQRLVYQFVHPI
# Procedure, shortened: as §1
# ETV7 = biological target: T10, ETV7 (Homo sapiens, UniProt Q9Y603 1-341); conditions: protein: recombinant; tags: N-terminal GST; dsDNA, one strand shown
# T10 sequence: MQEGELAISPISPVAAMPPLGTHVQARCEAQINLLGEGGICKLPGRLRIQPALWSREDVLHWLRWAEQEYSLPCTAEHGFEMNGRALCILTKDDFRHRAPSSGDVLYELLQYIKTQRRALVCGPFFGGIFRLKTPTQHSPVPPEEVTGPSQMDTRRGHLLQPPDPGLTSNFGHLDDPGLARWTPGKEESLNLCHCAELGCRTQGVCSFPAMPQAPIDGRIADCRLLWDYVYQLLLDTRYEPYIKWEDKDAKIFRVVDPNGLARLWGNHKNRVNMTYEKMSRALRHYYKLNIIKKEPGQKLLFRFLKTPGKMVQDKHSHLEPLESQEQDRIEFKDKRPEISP
# Procedure, shortened: as §1
# ELF5 = biological target: T11, ELF5 (Homo sapiens, UniProt Q9UKW6-2 1-255); conditions: protein: recombinant; tags: N-terminal GST; dsDNA, one strand shown
# T11 sequence: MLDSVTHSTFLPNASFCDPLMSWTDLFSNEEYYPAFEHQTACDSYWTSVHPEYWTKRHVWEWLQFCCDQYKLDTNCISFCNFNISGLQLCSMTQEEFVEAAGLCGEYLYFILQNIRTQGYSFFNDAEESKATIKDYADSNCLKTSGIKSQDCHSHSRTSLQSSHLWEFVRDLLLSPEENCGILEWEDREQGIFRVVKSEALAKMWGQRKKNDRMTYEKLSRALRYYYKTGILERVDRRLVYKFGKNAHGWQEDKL
# Procedure, shortened: as §1
# ETV3 = biological target: T12, ETV3 (Homo sapiens, UniProt P41162-2 1-143); conditions: protein: recombinant; tags: N-terminal GST; dsDNA, one strand shown
# T12 sequence: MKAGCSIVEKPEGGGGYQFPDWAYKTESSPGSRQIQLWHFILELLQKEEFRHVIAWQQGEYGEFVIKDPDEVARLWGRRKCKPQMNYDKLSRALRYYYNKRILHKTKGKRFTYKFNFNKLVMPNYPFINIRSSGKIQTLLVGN
# Procedure, shortened: as §1
# ETV6 = ETV6 (Homo sapiens, UniProt P41212 1-452); conditions: protein: recombinant; tags: N-terminal GST; dsDNA, one strand shown
# Procedure, shortened: as §1
# Sequence of HSF1 (Q00613 whole entry): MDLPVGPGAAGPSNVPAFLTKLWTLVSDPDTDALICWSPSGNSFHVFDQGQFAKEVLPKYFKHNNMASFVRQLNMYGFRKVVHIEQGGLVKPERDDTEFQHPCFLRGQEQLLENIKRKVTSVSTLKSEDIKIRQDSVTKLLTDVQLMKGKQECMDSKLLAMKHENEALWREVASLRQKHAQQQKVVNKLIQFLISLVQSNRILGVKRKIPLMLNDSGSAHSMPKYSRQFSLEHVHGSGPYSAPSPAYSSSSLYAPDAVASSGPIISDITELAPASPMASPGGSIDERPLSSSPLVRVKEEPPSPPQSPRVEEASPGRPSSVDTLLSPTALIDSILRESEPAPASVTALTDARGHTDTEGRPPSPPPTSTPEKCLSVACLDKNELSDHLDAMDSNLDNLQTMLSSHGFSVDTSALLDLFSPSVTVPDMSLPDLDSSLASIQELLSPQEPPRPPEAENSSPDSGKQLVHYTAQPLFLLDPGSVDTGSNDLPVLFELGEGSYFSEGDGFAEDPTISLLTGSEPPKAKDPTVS
# Sequence of ETV5 (P41161 whole entry): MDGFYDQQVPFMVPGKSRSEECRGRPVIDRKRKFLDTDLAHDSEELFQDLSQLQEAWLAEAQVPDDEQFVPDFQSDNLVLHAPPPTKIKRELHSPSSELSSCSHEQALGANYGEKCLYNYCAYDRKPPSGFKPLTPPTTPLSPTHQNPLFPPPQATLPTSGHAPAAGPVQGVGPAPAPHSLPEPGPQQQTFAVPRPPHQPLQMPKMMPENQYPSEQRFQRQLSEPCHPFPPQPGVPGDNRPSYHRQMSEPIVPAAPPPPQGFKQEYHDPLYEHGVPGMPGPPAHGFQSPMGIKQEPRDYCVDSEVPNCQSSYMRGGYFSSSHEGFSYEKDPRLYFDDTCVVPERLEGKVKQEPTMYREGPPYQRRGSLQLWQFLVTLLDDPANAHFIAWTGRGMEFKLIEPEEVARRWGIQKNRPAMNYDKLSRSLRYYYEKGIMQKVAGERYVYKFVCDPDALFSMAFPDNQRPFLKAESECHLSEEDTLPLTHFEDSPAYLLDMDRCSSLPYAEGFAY
# Sequence of ETV1 (P50549 whole entry): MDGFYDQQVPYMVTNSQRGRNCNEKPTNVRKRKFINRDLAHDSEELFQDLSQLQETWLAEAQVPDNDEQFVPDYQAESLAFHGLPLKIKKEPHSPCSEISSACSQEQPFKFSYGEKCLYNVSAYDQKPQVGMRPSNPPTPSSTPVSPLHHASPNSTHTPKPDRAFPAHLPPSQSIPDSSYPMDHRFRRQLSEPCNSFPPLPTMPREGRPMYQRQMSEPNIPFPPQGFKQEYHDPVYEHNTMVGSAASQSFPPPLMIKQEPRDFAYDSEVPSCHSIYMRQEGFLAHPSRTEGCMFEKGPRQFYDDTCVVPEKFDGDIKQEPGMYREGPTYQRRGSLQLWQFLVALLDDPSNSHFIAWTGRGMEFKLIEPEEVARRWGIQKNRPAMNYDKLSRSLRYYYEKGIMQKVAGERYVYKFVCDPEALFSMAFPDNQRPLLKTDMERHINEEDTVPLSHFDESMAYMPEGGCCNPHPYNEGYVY
# Sequence of ETV6 (P41212 whole entry): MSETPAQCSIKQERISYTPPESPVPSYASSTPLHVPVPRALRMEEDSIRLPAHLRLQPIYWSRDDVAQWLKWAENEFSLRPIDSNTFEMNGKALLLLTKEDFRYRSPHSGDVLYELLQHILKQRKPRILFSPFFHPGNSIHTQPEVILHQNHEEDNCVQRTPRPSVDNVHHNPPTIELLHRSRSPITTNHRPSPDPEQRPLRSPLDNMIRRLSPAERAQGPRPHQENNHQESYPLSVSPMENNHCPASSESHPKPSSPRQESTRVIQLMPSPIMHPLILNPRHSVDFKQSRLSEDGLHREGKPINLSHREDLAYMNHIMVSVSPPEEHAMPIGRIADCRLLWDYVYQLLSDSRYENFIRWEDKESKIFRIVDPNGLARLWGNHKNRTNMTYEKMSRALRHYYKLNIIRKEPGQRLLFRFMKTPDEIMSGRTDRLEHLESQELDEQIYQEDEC
# Sequence of ELF4 (Q99607 whole entry): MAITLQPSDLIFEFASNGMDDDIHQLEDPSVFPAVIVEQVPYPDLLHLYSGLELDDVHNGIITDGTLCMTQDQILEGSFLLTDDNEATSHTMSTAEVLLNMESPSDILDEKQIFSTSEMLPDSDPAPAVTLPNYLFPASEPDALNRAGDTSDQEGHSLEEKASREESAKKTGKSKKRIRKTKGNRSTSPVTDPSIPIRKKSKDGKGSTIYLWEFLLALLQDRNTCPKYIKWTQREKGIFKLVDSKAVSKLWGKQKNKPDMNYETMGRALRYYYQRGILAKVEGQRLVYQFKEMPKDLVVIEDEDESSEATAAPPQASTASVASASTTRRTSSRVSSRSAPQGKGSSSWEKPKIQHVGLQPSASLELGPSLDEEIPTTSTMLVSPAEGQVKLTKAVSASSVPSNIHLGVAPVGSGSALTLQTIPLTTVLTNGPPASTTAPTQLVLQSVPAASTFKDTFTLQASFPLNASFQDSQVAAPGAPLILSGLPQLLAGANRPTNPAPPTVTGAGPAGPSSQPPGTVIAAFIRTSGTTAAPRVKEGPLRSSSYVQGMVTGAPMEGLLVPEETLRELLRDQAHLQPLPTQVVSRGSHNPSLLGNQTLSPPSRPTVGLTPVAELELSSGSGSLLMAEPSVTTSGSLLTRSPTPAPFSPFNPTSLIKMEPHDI
# Sequence of CRX (O43186 whole entry): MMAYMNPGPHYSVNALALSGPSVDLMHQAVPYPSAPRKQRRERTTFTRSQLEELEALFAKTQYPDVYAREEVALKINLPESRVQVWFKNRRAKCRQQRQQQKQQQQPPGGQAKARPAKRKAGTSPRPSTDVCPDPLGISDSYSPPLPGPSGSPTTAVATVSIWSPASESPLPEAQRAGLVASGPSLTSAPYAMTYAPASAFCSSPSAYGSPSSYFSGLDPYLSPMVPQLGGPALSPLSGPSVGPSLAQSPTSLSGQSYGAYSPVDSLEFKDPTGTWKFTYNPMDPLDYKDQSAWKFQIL
sequence,measurement,setting,value
GTCTCG,binding signal,FEV,"1.3 fold enrichment (6-mer frequency, TF over GST control)"
same,binding signal,ETV5,"1.25 fold enrichment (6-mer frequency, TF over GST control)"
same,binding signal,HSF1,"1.55 fold enrichment (6-mer frequency, TF over GST control)"
same,binding signal,SPIC,"1.21 fold enrichment (6-mer frequency, TF over GST control)"
same,binding signal,ELF4,"1.43 fold enrichment (6-mer frequency, TF over GST control)"
same,binding signal,ELK4,"1.3 fold enrichment (6-mer frequency, TF over GST control)"
same,binding signal,ETV2,"1.03 fold enrichment (6-mer frequency, TF over GST control)"
same,binding signal,ELF3,"1.35 fold enrichment (6-mer frequency, TF over GST control)"
same,binding signal,CRX,"1.06 fold enrichment (6-mer frequency, TF over GST control)"
same,binding signal,ETV1,"1.35 fold enrichment (6-mer frequency, TF over GST control)"
same,binding signal,ERF,"1.29 fold enrichment (6-mer frequency, TF over GST control)"
same,binding signal,ETV3L,"1.29 fold enrichment (6-mer frequency, TF over GST control)"
same,binding signal,ETS2,"1.37 fold enrichment (6-mer frequency, TF over GST control)"
same,binding signal,SPDEF,"1.09 fold enrichment (6-mer frequency, TF over GST control)"
same,binding signal,ETV7,"1.28 fold enrichment (6-mer frequency, TF over GST control)"
same,binding signal,ELF5,"1.26 fold enrichment (6-mer frequency, TF over GST control)"
same,binding signal,ETV3,"1.33 fold enrichment (6-mer frequency, TF over GST control)"
same,binding signal,ETV6,"1.32 fold enrichment (6-mer frequency, TF over GST control)"
